Measurements as given in the OligoGym collection.

The sequences below were run against GABRA1 (assay: pooled miR-30 sensor sort-seq; sequence = guide strand). Conditions: shRNA.
Also: reference of the scale not given here.

Sequence | sensor-assay potency score (higher = more potent)
TTTATCTCTAAAACATCTGGGC | 0.106
TCTTCTGCTACAACCACTGAGC | -0.0993
TTTTCTTGTATCTTTGAACCAT | 0.355
TTGTGAGAGAATCACTGTCATT | -1.6
TTAAATATCTGTTAAACTCTAT | -0.0161
TTACACGCTCTCCCAATCCTGG | -1.04
TACTGTGGCAAACTCAATCAGA | -0.32
TACAATGAGCAACTGCACCTTT | 0.167
TTGTCCAAGAAGGTCATACTGG | -0.186
TTTCTTGTATCTTTGAACCATC | -0.813
TTAGTGAAATAGTTTACTGTGG | -0.522
TATATCATTGGATAGCAGCTTT | -0.213

These sequences were tested against GABRB2 in the same assay as above. Conditions: shRNA.

Sequence | sensor-assay potency score (higher = more potent)
TCAGAAACCATATCGATGCTGG | 0.313
TTAACCAGCGACATATTACTAG | -0.576
TATTACATTATAGGACAGCCTC | -0.766
TCTACAATAGAGAACTGTGGAA | -0.939
TTACATTATAGGACAGCCTCTT | -0.0422
TTAATCCAGAAGGAGACCCAGG | -0.469
TTGCGCCACATGTCGTTCCAGA | -0.912
TTAAAGCTGAGGGATAACCTGG | -0.689
TAATCTACAATAGAGAACTGTG | -0.184
TTTCAGGAGTCTATCCACCGTC | -0.228
TTGTTGAAAGTACATTGTCAAG | -1.79
TACATTATAGGACAGCCTCTTA | -0.982
TATCTCTCCAGGCTTGTTGAAA | -1.12
TGAAAGTACATTGTCAAGGTAT | 0.245
TCATAGGCTAGCATTGTGCTTC | -0.299
TTTGTAATCTACAATAGAGAAC | -1.05
TTATCGTTCAGGAAATAGGTAT | -0.408
TTCAGGAGTCTATCCACCGTCT | 0.156
TCTGAGTCCATAAAGGACGGTG | -0.531
TTTCTCTTAAGCTTAAAGCTGA | -0.0649
TAGGCTAGCATTGTGCTTCTGG | 0.754
TGAAGCATCGTAATTAATCCAG | -0.467

Each sequence was assayed against GABRP in the same assay as above. Conditions: shRNA.

Sequence | sensor-assay potency score (higher = more potent)
TATGGTGGCTGTGTAGTCCATG | -0.102
TAGTCAACGTTGTCGCTGGAAA | -1.15
TTGGACTCCACAATGTAAGTAT | 0.553
TTTTCTCGGAAGACAAACTTGA | -0.264
AAATACAGAACATTCCTCCGAA | 0.853
ATAATCAACAATCCTGCCCATC | -0.969
